Data taken from ChEMBL document CHEMBL1201862, “PubChem BioAssay data set” (2004).
Screen size: about 1,200 compounds; about 140 (12%) were called active. The rule behind the calls is not given here. Only a selection was taken, and actives are over-represented in it overall.

Experiment: CFTR-F508del correctors, dose response, FRT cells, YFP quenching, cherry-pick (AID 743402)
Format: functional, cell-based

| Structure (SMILES) | AbsAC35 |
| --- | --- |
| O=C(Nc1ccccc1)N1CCCCN2[C@@H](CO)[C@H](c3ccc(C#Cc4ccccc4)cc3)[C@@H]2C1 | 31.2 µM (active) |
| O=C1NC(=O)C(=Cc2c(Cl)cccc2Cl)C(=O)N1 | 29.4 µM (active) |
